Measured values as given in PubChem BioAssay (NCI).
About 79,000 compounds went through this panel and 15% of them were active in at least one assay; those are over-represented in the sample as a whole. Values without a mark were called inactive. Activity calls are given as the source filed them. Rule as the data show it: active = growth inhibition above about 70%; inactive = the rest.

How the values were obtained:
[1] = NCI Yeast Anticancer Drug Screen. Data for the rad50 strain (AID 155);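 also: 0% = growth of vehicle-only cultures of the same strain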; conditions: S. cerevisiae rad50 strain growth inhibition, active compounds read high
How it was run: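 Readout: growth inhibition relative to vehicle-treated cultures. Compound exposure was carried out in a genetically defined yeast strain deficient in DNA damage repair.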

[2] = NCI Yeast Anticancer Drug Screen. Data for the mec2-1 strain (AID 157); conditions: S. cerevisiae mec2-1 strain, active compounds read high
How it was run: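 Test agents were screened against the mec2-1 yeast strain, with defined DNA repair or cell cycle alteration. Growth was scored as inhibition against vehicle-only controls.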

[3] = NCI Yeast Anticancer Drug Screen. Data for the sgs1 mgt1 strain (AID 161);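 also: 0% = growth of cultures given vehicle only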; conditions: S. cerevisiae sgs1 mgt1 strain, active compounds read high
How it was run: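 Inhibition of yeast growth, normalised to vehicle-treated controls, is reported for a strain bearing genetic alterations in DNA damage repair.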

[4] = NCI Yeast Anticancer Drug Screen. Data for the cln2 rad14 strain (AID 165);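 also: 0% = growth equal to vehicle treated cultures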; conditions: S. cerevisiae cln2 rad14 strain, active compounds read high
How it was run: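 Growth of compound-exposed yeast (cln2 rad14 genotype) measured and expressed as inhibition relative to vehicle.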

[5] = NCI Yeast Anticancer Drug Screen. Data for the bub3 strain (AID 167); conditions: S. cerevisiae bub3 mutant strain, active compounds read high
How it was run: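 Readout: yeast growth inhibition, expressed relative to vehicle-only wells. The test organism is a mutant strain from a panel with lesions in DNA repair or checkpoint genes.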

[6] = NCI Yeast Anticancer Drug Screen. Data for the mlh1 rad18 strain (AID 175); conditions: S. cerevisiae mlh1 rad18 strain growth inhibition, active compounds read high
How it was run: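 In this whole-cell yeast screen, a strain with altered DNA damage repair is challenged with compound, and its growth is measured against matched vehicle-treated controls.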

[7] = at 5.0 µM (retest, dose inferred, filed as 0.5)
[8] = at 50.0 µM (retest, dose inferred, filed as 5.0)

Row | SMILES | growth inhibition [1, 7] [%] | growth inhibition [1, 8] | growth inhibition ([1]; at 50.0 µM) | growth inhibition [2, 7] [%] | growth inhibition [2, 8] | growth inhibition ([2]; at 50.0 µM) | growth inhibition [3, 7] [%] | growth inhibition [3, 8] | growth inhibition ([3]; at 50.0 µM) | growth inhibition [4, 7] [%] | growth inhibition [4, 8] | growth inhibition ([4]; at 50.0 µM) | growth inhibition [5, 7] [%] | growth inhibition [5, 8] | growth inhibition ([5]; at 50.0 µM) | growth inhibition [6, 7] [%] | growth inhibition [6, 8] | growth inhibition ([6]; at 50.0 µM)
1 | CCOC(=O)C1=C(C)NC(C)=C(C(=O)OCC)C1c1ccc([N+](=O)[O-])s1 | 61 | 98% (active) | 91.3% (active) | 35 | 98% (active) | 93.2% (active) | 49 | 95% (active) | 93.2% (active) | 29 | 77% (active) | 91.7% (active) | 40 | 83% (active) | 93.2% (active) | 65 | 98% (active) | 91.6% (active)
2 | O=C(C1=NNC(c2ccccc2)C1C(=O)c1ccccc1)c1ccccc1 (configuration not stated) | -1 | 82% (active) | 74.8% (active) | -7 | 65% | 30.6% | 2 | 84% (active) | 79% (active) | 2 | 67% | 67% | -10 | 86% (active) | 75% (active) | 4 | 86% (active) | 81.2% (active)
3 | O=C(CC(C[N+](=O)[O-])c1ccc2c(c1)OCO2)c1ccccc1 (configuration not stated) | 0 | -3% | -12.5% | 9 | 17% | 17.1% | -1 | -50% | 33.9% | 4 | 16% | 4.65% | 18 | 45% | 88.2% (active) | -4 | 9% | 45.1%
4 | Nc1ccc(C(=O)Oc2cccccc2=O)cc1 | 3 | 36% | 82% (active) | 2 | 32% | 42.9% | 7 | 52% | 91.5% (active) | 3 | 20% | 16.1% | -1 | 32% | 77.2% (active) | 4 | 78% (active) | 95.4% (active)
5 | CCCC(C(=O)OCCNC1CCCCC1)c1ccccc1 (configuration not stated) | 2 | 18% | 71.3% (active) | -13 | 14% | 11.9% | 0 | 37% | 63.3% | -38 | 47% | 35.1% | -4 | 69% | 28.5% | 2 | 18% | 55.2%
6 | CC/C=C\C/C=C\C/C=C\CCCCCCCC(=O)OCC(O)CO (configuration not stated) | 0 | 4% | 22.9% | 0 | 37% | 88.1% (active) | 0 | 48% | 86.8% (active) | 1 | 10% | 42.9% | -2 | 83% (active) | 53.4% | 2 | 24% | 52.5%
7 | CC(C)(C)C(NO)C(O)N1CCCCC1 (configuration not stated) | -155 | -141% | 20.2% | -53 | -52% | 6.25% | -59 | -63% | 17.1% | -63 | -57% | 50% | -69 | -73% | -4% | -118 | -105% | 12.4%
8 | COc1ccc(C(O)(c2ccccc2)c2ccccc2)cc1 | -5 | 98% (active) | 99.1% (active) | -4 | 99% (active) | 99% (active) | -3 | 99% (active) | 99.2% (active) | -5 | 92% (active) | 93.9% (active) | 3 | 87% (active) | 99.5% (active) | -6 | 98% (active) | 98.7% (active)
9 | O=[N+]([O-])c1ccc(C2=Nn3cnnc3SC2)o1 | 2 | 36% | 81.7% (active) | 5 | 35% | 20.9% | 27 | 73% (active) | 80.8% (active) | 1 | 29% | 78.5% (active) | 4 | 75% (active) | 59.3% | 18 | 84% (active) | 86.7% (active)
